Data from PubChem BioAssay (Tox21).
Where “and” joins values, the source holds several entries; their conditions need not be identical. Equal values may be shown once. Records with an inconclusive call do not appear. Entries that show only a call come without a potency. A structure can be active in one record and inactive in another. Calls of active or inactive are those of the source. Calls come from the whole dose curve.
Potency is the fitted concentration of half-maximal effect.

Experiment: p53 small molecule agonists, cell-based qHTS assay with human liver microsomes: qHTS cell viability counter screen (AID 1963579); note: nearly all actives have a fitted effect of over 45% in size
Settings: p53RE-bla HCT-116 viability, ATP luminescence, 16 h, HLM; series mostly up to 66 µM; activity change, negative = cytotoxicity: at the top concentration
Source text: National Center for Advancing Translational Sciences [NCATS]
Division of Preclinical Innovation [DPI]
U.S. Environmental Protection Agency [EPA]
National Institutes of Environmental Health Sciences [NIEHS]
National Toxicology Program [NTP]
U.S. Food and Drug Administration [FDA]
p53, a tumor suppressor protein, is activated following cellular insult, including DNA damage and other cellular stresses. The activation of p53 regulates cell fate by inducing DNA repair, cell cycle arrest, apoptosis, or cellular senescence. The activation of p53, therefore, is a good indicator of DNA damage and other cellular stresses. […] The activation of the reporter gene under culture conditions can be detected by fluorescence intensity. This cell line was used to screen the Tox21 10K compound library in the condition of presence of human liver microsomes and to identify agonists that activate the p53 signaling pathway after in vitro metabolic activation (Ooka et al., Archive of Toxicology 96:1975-1987, 2022).
Tox21 Assay Protocol Summary:
The p53RE-bla cells were dispensed at 4,000cells/3ul/well in 1536-well black-clear bottom plates. After the assay plates were incubated at 37 C, 5% CO2 incubator for 5 hours, 23 nL of compounds dissolved in DMSO, positive controls or DMSO only was transferred to the assay plate. Following compound addition, 3 uL of human liver microsomes (XenoTech, Kansas City, KS) at final concentration of 0.5 mg/mL and 1uL of B-Nicotinamide adenine dinucleotide 2'-phosphate (NADPH) at final concentration of 0.5 mg/mL were transferred to the assay plate. The plates were incubated at 37 C for 16 hours. 1 uL of LiveBLAzer detection mixture was added to each well and the plates were incubated at room temperature in the dark for 2 h. Fluorescence intensity at 460 and 530 nm emission and 405 nm excitation were measured by an Envision plate reader. For cell viability readout that measures cytotoxicity, 4 ul/well of CellTiter-Glo reagent was added into the assay plates using a Flying Reagent Dispenser. After 30 min incubation at room temperature, the luminescence intensity in the plates was measured using a ViewLux plate reader.
In the case of `CC(=O)[C@@]1(O)CC[C@H]2[C@@H]3C[C@H](C)C4=CC(=O)C=C[C@]4(C)[C@@]3(F)[C@@H](O)C[C@@]21C`, the Potency is reported as “inactive”.
In the case of `CCOc1ccc(NC(C)=O)cc1`, the Potency is reported as “inactive”.
In the case of `CCCCCCCCCCCCc1ccccc1O`, the Potency is reported as 18 µM (active) and 20.4 µM (active).
For `CCCCCCCCC/C=C/CC1CC(=O)OC1=O` (stereo not given), the Potency was “inactive”.
In the case of `CCCCC(CC)COC(=O)c1ccc(C(=O)OCC(CC)CCCC)cc1` (stereo not given), the Potency is reported as “inactive”.
For `Cc1cccc(C)c1`, the Potency was “inactive”.
With `O=C1OC(c2ccc(O)cc2)(c2ccc(O)cc2)c2ccccc21` the Potency was “inactive”.
With `O=c1cc[nH]c(=O)[nH]1` the Potency was “inactive”.
For `CCn1c2ccccc2c2cc(N)ccc21`, the Potency was “inactive”.
For `CCCCCCCCC`, the Potency was “inactive”.
In the case of `Oc1ccc2ccccc2c1N=Nc1ccccc1`, the Potency is reported as “inactive”.
In the case of `O=C1O[C@H]([C@H](O)CO)C(O)=C1O`, the “activity change, negative = cytotoxicity” value is reported as 1.29% (inactive).
In the case of `CCCCC/C=C\C/C=C\CCCCCCCC(=O)OC`, the Potency is reported as “inactive and 51.3 µM (active)”.
In the case of `COC(=O)c1cccc(C(=O)OC)c1`, the Potency is reported as “inactive”.
For `c1ccc2cc(Nc3ccc(Nc4ccc5ccccc5c4)cc3)ccc2c1`, the Potency was “inactive”.
In the case of `CC(=O)C(=O)O`, the Potency is reported as “inactive”.
In the case of `C=C(C)C1CC=C(C)CC1` (stereo not given), the Potency is reported as “inactive”.
With `Cc1ccncc1` the Potency was “inactive”.
With `O=C(O)c1ccccc1Nc1cccc(C(F)(F)F)c1` the Potency was 40.8 µM (active) and inactive.
For `CCCCCCCCCC(=O)O`, the Potency was “inactive”.
With `C#C[C@]1(O)CC[C@H]2[C@@H]3CCc4cc(OC)ccc4[C@H]3CC[C@@]21C` the Potency was “inactive”.
In the case of `O=C(O)Cn1c(=O)n(Cc2ccc(Br)cc2F)c(=O)c2ccc(Cl)cc21`, the Potency is reported as “inactive”.
With `Cc1ccc(C(=O)O)o1` the Potency was “inactive”.
With `Oc1ccc(O)cc1` the Potency was “inactive”.
With `CCOCCO` the Potency was “inactive”.
For `OC[C@H]1O[C@H](O[C@]2(CCl)O[C@H](CCl)[C@@H](O)[C@@H]2O)[C@H](O)[C@@H](O)[C@H]1Cl`, the Potency was “inactive”.
With `CC1(C)O[C@@H]2C[C@H]3[C@@H]4CCC5=CC(=O)C=C[C@]5(C)[C@@]4(F)[C@@H](O)C[C@]3(C)[C@]2(C(=O)CO)O1` the Potency was “inactive”.
For `O=C1CCc2ccccc2O1`, the Potency was “inactive”.
With `CC(C)CCCCCCCOC(=O)CCCCC(=O)OCCCCCCCC(C)C` the Potency was “inactive”.
With `Cc1cc(C(C)(C)C)c(O)c(C(C)(C)C)c1` the Potency was “inactive”.
In the case of `CCCCC(CC)COC(=O)CS` (stereo not given), the Potency is reported as “inactive”.
With `Cc1ccc(S(=O)(=O)NCl)cc1` the Potency was “inactive”.
With `CCCC(C)=O` the Potency was “inactive”.
For `C=CC(=O)OCCOCCOCCOCCOC(=O)C=C`, the Potency was “inactive”.
In the case of `CN(C)Cc1cc(CN(C)C)c(O)c(CN(C)C)c1`, the Potency is reported as “inactive”.
In the case of `NNCCc1ccccc1`, the Potency is reported as “inactive”.
For `Nc1ccc(S(=O)(=O)Nc2nccs2)cc1`, the Potency was “inactive”.
In the case of `CC(=O)c1ccccc1`, the Potency is reported as “inactive”.
For `CCCCCCCCCC`, the Potency was “inactive”.
In the case of `CCCCCCCCCCC=CC1CC(=O)OC1=O` (stereo not given), the Potency is reported as “inactive”.
